This passage reports cytotoxicity (signal decrease) results from PubChem BioAssay AID651742 (Broad Institute, 2012).

Screen size: about 5,600 compounds; about 780 (14%) were called active. Inconclusive results (about 3%) are left out.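 The calls were made as follows: active = mean signal decrease across replicates above about 35% based on untreated-well scatter, with enough replicates individually passing (limit read from the data); inconclusive = no rule stated though some were filed; inactive = the rest.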 Only a sample is shown.

The assay in a line: cytotoxicity in mouse NIH/3T3 fibroblasts, confirmation, cytotoxicity control for T. cruzi proliferation inhibitor project, cell-based, cherry-pick, single point (AID 651742).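 Also: 0% = median of neutral control wells and 100% = median of positive control wells.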 To be noted: NIH/3T3 viability, CellTiter-Glo ATP luminescence, 90 h; at 8.35 µM; hits give high values.
Turning to `O=C(Nc1cccc(F)c1)N1CCCCN2[C@H](CO)[C@H](c3ccc(C#CC4CC4)cc3)[C@@H]2C1`, the cytotoxicity (signal decrease) was 35.2% (active). As for `C[C@H]1CN([C@@H](C)CO)C(=O)c2ccccc2-c2ccccc2CO[C@@H]1CN(C)S(=O)(=O)c1ccc(C(F)(F)F)cc1`, the cytotoxicity (signal decrease) is 38.8% (active). Then `COc1ccc(S(=O)(=O)Nc2ccc3c(c2)C(=O)N([C@H](C)CO)C[C@H](C)[C@H](CN(C)Cc2ccc(C(F)(F)F)cc2)O3)cc1`, with 29% (inactive); and `CN1c2ccc(-c3ccccc3)cc2[C@@H]2[C@@H](CCN2C(=O)c2ccncc2)[C@@H]1CO`, with 5.49% (inactive). The result for `COc1ccc(NC(=O)N2CC[C@@H]3[C@@H](CO)N(C)c4ccc(-c5cccc(F)c5)cc4[C@@H]32)cc1` reads 1.1% (inactive); that for `C[C@H]1CN([C@@H](C)CO)S(=O)(=O)c2ccc(C#Cc3cccc(F)c3)cc2O[C@@H]1CN(C)S(=O)(=O)c1cn(C)cn1`, 44.8% (active).

Regarding `O=C(NCC1CCCCC1)[C@H]1[C@H](CO)[C@H]2Cn3c(cccc3=O)[C@H]2N1C(=O)CC1CC1`, the cytotoxicity (signal decrease) was 0.341% (inactive).

For the molecule `C[C@H]1CCCCO[C@H](CN(C)S(=O)(=O)c2ccc(Cl)cc2)[C@@H](C)CN([C@@H](C)CO)C(=O)c2cc(NC(=O)Nc3ccc4c(c3)OCO4)ccc2O1`, the cytotoxicity (signal decrease) is 6.45% (inactive).

Turning to `C[C@@H]1CN([C@@H](C)CO)S(=O)(=O)c2ccc(-c3cccc(F)c3)cc2O[C@@H]1CN(C)S(=O)(=O)c1ccccc1`, the cytotoxicity (signal decrease) was 46.5% (active). Then `C[C@H]1CN([C@@H](C)CO)S(=O)(=O)c2ccc(C#CC3CCCC3)cc2O[C@H]1CN(C)C(=O)Cc1ccncc1`, with 6.81% (inactive); and `CCCNC(=O)N1[C@@H]2c3cccc(=O)n3C[C@H]1[C@H](CO)[C@H]2C(=O)NCC(F)(F)F`, with 19.4% (inactive). Then `C[C@H]1CN([C@@H](C)CO)C(=O)Cc2cc(NC(=O)Cc3cn(C)c4ccccc34)ccc2O[C@@H]1CN(C)Cc1ccc(C(F)(F)F)cc1`, with 7.48% (inactive); and `CCc1cnc(N2[C@H](C#N)[C@H](c3ccc(C4=CCCC4)cc3)[C@@H]2CO)s1`, with 9.56% (inactive). The result for `O=C(Nc1cc(Cl)cc(Cl)c1)N[C@H]1CC[C@@H](CCNS(=O)(=O)c2cccc(F)c2)O[C@H]1CO` reads 2.47% (inactive).

`CCCC#Cc1ccc([C@H]2[C@H](CO)N3CCCCN(C(=O)c4ccc5c(c4)OCO5)C[C@@H]23)cc1`: the cytotoxicity (signal decrease) was 35.2% (active). The result for `C[C@H](CO)N1C[C@H](C)[C@H](CN(C)S(=O)(=O)c2ccc(F)cc2)OCCCC[C@H](C)Oc2ccc(NS(=O)(=O)c3ccc(Cl)cc3)cc2C1=O` reads 22.2% (inactive); that for `C[C@H](CO)N1C[C@H](C)[C@H](CN(C)Cc2ccc(C(F)(F)F)cc2)OCCCC[C@H](C)Oc2ccc(NS(=O)(=O)c3ccc(Cl)cc3)cc2C1=O`, 98.8% (active); that for `COc1cccc(S(=O)(=O)N2CCCCN3[C@H](CO)[C@H](c4ccc(C#CC5CC5)cc4)[C@H]3C2)c1`, 24.2% (inactive). Then `C[C@H]1CN([C@@H](C)CO)C(=O)c2cc(C#CC3CCCCC3)cnc2O[C@H]1CN(C)S(=O)(=O)c1ccccc1`, with 4.57% (inactive).

In the case of `C[C@@H]1CN([C@H](C)CO)C(=O)c2cc(NS(=O)(=O)c3cccs3)ccc2O[C@@H](C)CCCCO[C@H]1CN(C)Cc1ccc(C(F)(F)F)cc1`, the cytotoxicity (signal decrease) is 5.21% (inactive).

On to `C[C@H](CO)N1C[C@H](C)[C@H](CN(C)S(=O)(=O)c2ccccc2)Oc2ncc(-c3cccc(C(F)(F)F)c3)cc2C1=O`, for which the cytotoxicity (signal decrease) was 33.1% (inactive).

Turning to `C[C@@H]1CN([C@H](C)CO)C(=O)CCCn2nncc2CO[C@@H]1CN(C)Cc1ccc(C(=O)Nc2ccccc2N)cc1`, the cytotoxicity (signal decrease) is 14.8% (inactive). `COc1ccc(-c2ccc([C@H]3[C@H]4CN(C(=O)c5ccc6c(c5)OCO6)CCCCN4[C@H]3CO)cc2)cc1`: the cytotoxicity (signal decrease) is 44.1% (active).

Take `CCC(=O)N1CCCCN2[C@H](C1)[C@@H](c1ccc(/C=C/c3ccccc3)cc1)[C@@H]2CO`: the cytotoxicity (signal decrease) was 38.9% (active).

With `COc1cccc(S(=O)(=O)Nc2ccc3c(c2)[C@H]2C[C@H](CC(=O)NCc4ccc(Cl)cc4)O[C@H](CO)[C@H]2O3)c1`, the cytotoxicity (signal decrease) is -23.8% (inactive).

Take `COc1ccc(NC(=O)N(C)C[C@H]2OCCCC[C@H](C)Oc3ccc(NC(=O)Nc4ccc(C(F)(F)F)cc4)cc3C(=O)N([C@@H](C)CO)C[C@@H]2C)cc1`: the cytotoxicity (signal decrease) was -11.5% (inactive).

`CC(=O)N(C)C[C@H]1Oc2cc(C#CCN(C)C)ccc2S(=O)(=O)N([C@@H](C)CO)C[C@@H]1C`: the cytotoxicity (signal decrease) was 4.99% (inactive). Then `CN(C)C(=O)c1ccc(-c2ccc3c(c2)[C@H]2[C@H](CCN2C(=O)c2ccc4c(c2)OCO4)[C@H](CO)N3)cc1`, with -2.98% (inactive). The result for `CN1c2ccc(-c3ccccc3)cc2[C@H]2[C@H](CCN2C(=O)Cc2ccccn2)[C@H]1CO` reads 8.34% (inactive); that for `CC(=O)N1CC[C@@H]2[C@H](CO)Nc3ccc(C#Cc4ccccc4F)cc3[C@@H]21`, -0.01% (inactive). The result for `Cc1ccc(-c2cnc3c(c2)C(=O)N([C@@H](C)CO)C[C@@H](C)[C@H](CN(C)Cc2ccccc2F)O3)cc1` reads 33% (inactive); that for `COc1ccc(C#Cc2ccc([C@@H]3[C@@H](CO)N4CCCCN(C(=O)c5ccncc5)C[C@@H]34)cc2)cc1`, 22.3% (inactive). For the molecule `COc1cccc(S(=O)(=O)N2CCCCN3[C@H](C2)[C@H](c2ccc(C#CC(C)C)cc2)[C@@H]3CO)c1`, the cytotoxicity (signal decrease) was 19.3% (inactive). As for `COc1ccc(C#Cc2cnc3c(c2)C(=O)N([C@@H](C)CO)C[C@H](C)[C@@H](CN(C)C(C)=O)O3)cc1`, the cytotoxicity (signal decrease) was -3.17% (inactive).

On to `Cc1ccc(S(=O)(=O)N(C)C[C@@H]2Oc3c(NC(=O)c4nc5ccccc5s4)cccc3C(=O)N([C@H](C)CO)C[C@@H]2C)cc1`, for which the cytotoxicity (signal decrease) was 23.6% (inactive). For `C[C@@H]1CN([C@@H](C)CO)S(=O)(=O)c2ccc(C#Cc3ccc(F)cc3)cc2O[C@H]1CN(C)S(C)(=O)=O`, the cytotoxicity (signal decrease) was 25.6% (inactive).
